Experimental data taken from PubChem BioAssay AID2732 (Emory University Molecular Libraries Screening Center, 2010).
The whole screen tested about 220,000 compounds, of which about 8,200 (3.7%) were called active. The list comes from a sample in which actives are over-represented; it also holds similar structures and randomly drawn compounds. A number with no mark means an inactive call.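 Rule for the calls: active = compounds that reduced the stress-induced luciferase reporter signal by more than about 70% of percent inhibition (limit read from the data); inactive = the rest.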

Experiment: inhibitors of CHOP promoter induction, primary screen, cell-based, unfolded protein response, luciferase reporter (AID 2732);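 note: 0% = tunicamycin plus vehicle and 100% = wells without tunicamycin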
Conditions: CHO-K1 CHOP-promoter luciferase, tunicamycin-induced, 15-18 h; at 10 µM; active compounds read high

In order of rising inhibition:
1. COc1ccc(C(=O)Nc2ccc(CN3CCOCC3)cc2)cc1  -29.9%
2. COCC(=O)Nc1nnc(COc2ccccc2)s1  -20.1%
3. COCCNC(=S)N1CCN(C)CC1  -18.1%
4. CCc1nc2sc3c(Cl)ncnc3c2c2c1CCCC2  -17.1%
5. NC(=O)[C@H]1CC2(CC(c3cccc(NC(=O)[C@H]4CCC(=O)N4)c3)=NO2)CN1C(=O)c1ccccc1C(=O)c1ccccc1 (stereo partly specified)  -11.9%
6. CCOC(=O)c1oc2c(CN3CCN(C)CC3)c(O)ccc2c(=O)c1-c1ccc(Br)cc1  -10.9%
7. Cn1cnc([N+](=O)[O-])c1Sc1n[nH]c(N)n1  -10.3%
8. O=C(Nc1ccccc1C(=O)N1CCOCC1)c1ccc(CSc2ccccc2)cc1  -8.2%
9. CC(C)(C)c1cc(C(=O)NN)n(Cc2ccc(Cl)cc2Cl)n1  -7.9%
10. CCOC(=O)CN/C=C(\C#N)c1ccc(F)cc1  -6.58%
11. CCC(C)NC(=O)C1c2ccccc2Oc2ccccc21 (stereo unspecified)  -5.78%
12. C/C(=N\OCC(=O)O)c1ccc(Cl)cc1  -4.7%
13. Cn1c(SCC(=O)N/N=C/c2ccc(O)c(O)c2)nc2ccccc21  -4.19%
14. C=CCNC(=O)c1ccc2c3n(nc2c1)-c1ccc(C)cc1CO3  -2.7%
15. O=C(Cc1ccccc1)Nc1c(Cl)ccc2nsnc12  -1.48%
16. CCOC(=O)CN(Cc1ccc(OC)c(OC)c1)S(=O)(=O)c1ccc(OC)cc1  -1.05%
17. CCOC(=O)C1=C(C)NC(=S)NC1c1cccs1 (stereo unspecified)  0.7%
18. Cc1ccc(COc2ccc(C(=O)NN)cc2)cc1  0.74%
19. N#CCC(=O)N/N=C/c1cn(Cc2ccc3ccccc3c2)c2ccccc12  1.95%
20. Cc1ccc(C(=O)Cn2cc([N+](=O)[O-])nc2C)cc1  2.6%
21. COc1ccc(N=Nc2ccc(O)c(P(=O)(c3ccccc3)c3ccccc3)c2)cc1  2.83%
22. Nc1ccc(C(=O)OCC(=O)NC2CCS(=O)(=O)C2)cc1[N+](=O)[O-] (stereo unspecified)  3.77%
23. Cc1c([N+](=O)[O-])c(N)nn1C  4.08%
24. NS(=O)(=O)c1cccnc1Nc1cccc(Cl)c1  5.4%
25. C=CCn1cc(-c2cccc(C(F)(F)F)c2)cc(C#N)c1=O  5.76%
26. CCOC(=O)C1CCN(C(=O)Nc2cccc(OC)c2)CC1  6.27%
27. COc1ccc(CCNC(=O)C(Sc2ccccn2)c2ccccc2)cc1OC (stereo unspecified)  6.29%
28. Cn1c2c(c(=O)n(C)c1=O)C(c1cccc(F)c1)C(C#N)=C(N)O2 (stereo unspecified)  6.57%
29. C=CC1C(OC2OC(CO)C(O)C(O)C2O)OC=C(C(=O)OC)C1CC1CC(=O)CC(CC(=O)CCc2ccc(O)cc2)O1 (stereo unspecified)  7.57%
30. Cc1ccc(S(=O)(=O)N2CCN(C(=O)COC(=O)c3c(C)noc3C)CC2)c(C)c1  8.26%
31. O=C(Nc1ccccc1)Nc1nnc(COc2ccccc2F)s1  9.53%
32. CC1(C)CC(CNCCC(c2ccc(F)cc2)c2ccco2)CCO1 (stereo unspecified)  10.6%
33. COc1ccc(N2CCN(c3ccc([N+](=O)[O-])nc3)CC2)cc1  10.8%
34. CCn1c(CN2C(=O)CSc3ccccc32)n[nH]c1=S  11.5%
35. O=c1c(-c2ccc3c(c2)OCCO3)c(C(F)(F)F)oc2cc(O)cc(O)c12  13.2%
36. Cc1nnc(C)c2c(C)n(N)c(C)c12  13.9%
37. O=C(c1ccc(F)cc1)C1CCN(Cc2cn[nH]c2-c2ccccc2)CC1  15.6%
38. CSc1nc(C)nc(C2CC2)c1C#N  15.9%
39. Cn1nnc(NC(=S)NC(=O)c2ccccc2)n1  17.2%
40. C=CCn1c(SCn2nnc3ccccc3c2=O)nnc1-c1ccc(Cl)cc1  17.8%
41. CCOC(=O)C1=C(C)Nc2nc3ccccc3n2C1c1cccs1 (stereo unspecified)  18%
42. CC(=O)NC(Cc1ccccc1)C(=O)NC1CCN(c2ncccc2[N+](=O)[O-])CC1 (stereo unspecified)  19.6%
43. CCOC(=O)c1c(CC(C)C)csc1/N=C/C1=C(O)CCCC1=O  24.8%
44. Cc1nnc(NC(=O)CCCOc2ccccc2)s1  26.2%
45. O=C(CCCN1C(=O)/C(=C\c2ccccc2)SC1=S)Nc1ccccc1O  27%
46. O=C1[C@@H]2C(Cc3ccc(O)cc3)NC3(C(=O)Nc4ccc(F)cc43)[C@@H]2C(=O)N1c1ccc(F)cc1 (stereo partly specified)  27.9%
47. O=C(CN1CCOCC1)N/N=C/c1ccc(-c2ccc(Br)cc2)o1  32.5%
48. O=C(CCCN1C(=O)/C(=C/c2ccccc2)SC1=S)Nc1ccc(O)cc1  58.8%
49. CC(C)n1cnc2c(Nc3cccc(Cl)c3)nc(N(CCO)CCCO)nc21  61.8%

In the case of `COc1ccc(C(CCN(Cc2ccc(OC)c(OC)c2)C(=O)CCl)c2ccccc2)cc1` (stereo unspecified), the inhibition is reported as 106% (active).
In the case of `OCCCNc1nccc(-c2cc(Nc3cccc(Cl)c3)ncn2)n1`, the inhibition is reported as 103% (active).
For `COc1ccc(-c2cc(C3CCN(c4ncccc4[N+](=O)[O-])CC3)[nH]n2)cc1`, the inhibition was 75.9% (active).
In the case of `C=CCn1c(-c2ccc(Cl)cc2)ccc(C#N)c1=O`, the inhibition is reported as 82.2% (active).
With `O=C(Nc1ccc(CSc2ccccc2)cc1)c1ccc(CN2CCOCC2)cc1` the inhibition was 79.5% (active).
For `Cc1ccc(OCc2nnc(NC(=O)OCC(C)C)s2)cc1`, the inhibition was 91% (active).
For `CSCCC1NC2(C(=O)Nc3ccc(Cl)cc32)[C@@H]2C(=O)N(C3CCCC3)C(=O)[C@H]12` (stereo partly specified), the inhibition was 85.7% (active).
With `CCOc1cc(/C=C(/C#N)c2ccc(Cl)cc2)cc(Cl)c1OCC(=O)O` the inhibition was 87.8% (active).
In the case of `O=C(Nc1nnc(COc2ccccc2)s1)Nc1ccccc1F`, the inhibition is reported as 96.7% (active).
With `CCOC(=O)c1cc2cc(-c3c(C(=O)OCC)oc4cc(O)cc(O)c4c3=O)ccc2o1` the inhibition was 105% (active).
In the case of `C=CCOC(=O)C1=C(C)NC(C)=C(C(=O)OCC=C)C1c1cccs1`, the inhibition is reported as 86.8% (active).
In the case of `C=CCOc1ccc(/C=C2\SC(=S)N(CCC(=O)O)C2=O)cc1`, the inhibition is reported as 88% (active).
